CHT block = inhibitors of human choline transporter CHT; B-score at 10 µM; 310,000 tested, 0.86% active; CHT-expressing cells, membrane potential dye, choline response; active compounds read low;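 active = B-score over 3 SD under the library average, and starting fluorescence ratio not unusually high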;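 note: choline stimulus applied at its EC90 after an EC20 pre-addition; B-score computed on integrated fluorescence ratio after choline addition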
TMEM16A act = activates or potentiates the mouse TMEM16A chloride channel | 340,000 tested, 0.3% active | B-score at 10 µM | HEK293 TMEM16A/YFP-H148Q/I152L, iodide quench fluorescence; active compounds read low | Q8BHY3;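 active = fluorescence-ratio B-score plate-corrected deviation score at least 3 library SD below zero, with starting fluorescence score within 5 deviations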;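 note: channel opened by trigger with iodide after compound preincubation; score built on the fluorescence ratio of max minus min over baseline; more negative score means more quench and so TMEM16A activation or potentiation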
TMEM16A inh = inhibitors of mouse TMEM16A calcium-activated chloride channel. normalized B-score (activity score, 25-100; higher = stronger inhibition) at 10 µM. 310,000 tested, 1.2% active. Q8BHY3. AID 588511. HEK293 TMEM16A/YFP iodide influx fluorescence, ionomycin;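 active = ratio plate-corrected score three or more library SD toward inhibition, starting fluorescence score within five deviations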;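 note: score derived from kinetic fluorescence span divided by baseline fluorescence per well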
CHT PAM = allosterically activates the human high affinity choline transporter. AID 488977. CHT-expressing cells, membrane potential dye, choline EC20; active compounds read high; LV-AA mutant CHT in HEK293 cells. 310,000 tested, 0.49% active. B-score at 10 µM;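 active = initial fluorescence not abnormally high and integrated response B-score, plate-corrected, over 3 SD above library mean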
TMEM16A reconf = TMEM16A (mouse) chloride channel inhibition, re-confirmation; 2,300 tested, 39% active; AID 652189; shares compounds with TMEM16A inh; inhibition, % at 10 µM; HEK293 TMEM16A/YFP-H148Q, iodide quench fluorescence; ionomycin added to raise cell calcium;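 active = mean duplicate percent inhibition, scaled so buffer wells are 0 and the reference blocker 100, over three buffer SD above buffer mean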
HEK293 Ca mobil = calcium mobilization counter-screen hit for TMEM16A inhibitor series; shares compounds with TMEM16A inh; 2,300 tested, 2% active; TMEM16A/YFP HEK293, Fluo4 calcium mobilization; calcium response (% of ionomycin), % at 10 µM; AID 652231;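 active = duplicate-averaged calcium signal over 20% of the ionomycin maximum, relative to buffer baseline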;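 note: each well's signal is peak minus trough fluorescence divided by its pre-addition baseline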
YFP-HEK293 quench = counter-screen for TMEM16A inhibitors: effect in parental YFP-HEK293 cells | shares compounds with TMEM16A inh | iodide YFP quench, ionomycin | YFP ratio F(max-min)/F0 at 10 µM | 2,300 tested, under 10 active;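 active = yellow fluorescent protein signal ratio exceeding the buffer control mean by over 5 SD of those controls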;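 note: ratio is mean of duplicate wells from kinetic YFP trace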
ClC-1 inh = selectivity of TMEM16A inhibitors: inhibition of rat ClC-1 chloride channel. shares compounds with TMEM16A inh. CHO ClC-1-YFP, iodide influx fluorescence quench; iodide control reads 0, buffer control 100. ratio percent, % at 10 µM. 2,300 tested, under 10 active;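 active = duplicate-mean ratio percent above the mean of iodide-only control wells, which defines zero, plus 5 of their SD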;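 note: higher percent means stronger block of ClC-1 iodide influx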
Target sequence (P35524 whole entry, looked up): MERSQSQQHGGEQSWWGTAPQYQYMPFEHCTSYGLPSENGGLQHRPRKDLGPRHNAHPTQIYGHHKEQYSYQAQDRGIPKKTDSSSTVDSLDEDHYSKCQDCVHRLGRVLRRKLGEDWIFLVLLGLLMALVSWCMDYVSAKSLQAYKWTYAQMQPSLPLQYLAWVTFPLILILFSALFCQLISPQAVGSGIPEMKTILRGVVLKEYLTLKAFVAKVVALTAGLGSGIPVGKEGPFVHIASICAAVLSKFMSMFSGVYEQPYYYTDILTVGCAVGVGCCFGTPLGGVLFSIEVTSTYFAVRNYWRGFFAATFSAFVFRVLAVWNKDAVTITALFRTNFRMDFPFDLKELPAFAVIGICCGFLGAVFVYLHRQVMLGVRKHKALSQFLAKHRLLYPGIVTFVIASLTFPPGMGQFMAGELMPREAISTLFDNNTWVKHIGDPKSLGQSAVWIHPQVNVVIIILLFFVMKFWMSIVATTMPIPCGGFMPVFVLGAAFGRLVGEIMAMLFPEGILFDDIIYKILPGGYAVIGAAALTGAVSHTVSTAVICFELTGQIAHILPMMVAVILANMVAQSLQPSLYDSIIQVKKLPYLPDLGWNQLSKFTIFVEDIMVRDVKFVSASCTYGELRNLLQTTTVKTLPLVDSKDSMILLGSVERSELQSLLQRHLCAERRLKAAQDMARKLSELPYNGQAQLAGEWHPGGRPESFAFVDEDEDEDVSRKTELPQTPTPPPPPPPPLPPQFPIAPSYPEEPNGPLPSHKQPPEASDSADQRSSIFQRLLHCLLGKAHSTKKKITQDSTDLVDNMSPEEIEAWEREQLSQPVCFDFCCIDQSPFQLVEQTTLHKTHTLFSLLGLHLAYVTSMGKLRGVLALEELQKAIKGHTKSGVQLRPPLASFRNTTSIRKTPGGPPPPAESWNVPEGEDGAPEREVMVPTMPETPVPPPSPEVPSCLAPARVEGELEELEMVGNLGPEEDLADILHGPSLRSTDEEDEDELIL
Hits are given with their value; 0 = inactive; - = not tested or not shown. Hits are enriched below; roughly 2.3% of the tested compounds scored in any of these assays.

SMILES	CHT block	TMEM16A act	TMEM16A inh	CHT PAM	TMEM16A reconf	HEK293 Ca mobil	YFP-HEK293 quench	ClC-1 inh
CN(c1ccccc1)S(=O)(=O)c1ccc(NC(=O)c2nc(S(C)(=O)=O)ncc2Cl)cc1	0	-5.5	25	0	18%	0	0	0
O=C(C[n+]1cc(-c2ccccc2)n2c1CCCCC2)c1ccc(Cl)cc1	0	0	0	0	-	-	-	-
Cc1ccc(C)c(CSc2nnc([C@@H](N)C(C)C)o2)c1	0	0	100	0	0	0	0	0
CC(=O)Oc1ccc(-c2cccc(C(=O)NCC(=O)O)c2)cc1	0	0	25	0	0	0	0	0
O=C(COC(=O)c1cccc(C(F)(F)F)c1)NC(=O)NC1CCCC1	-	0	-	-	-	-	-	-
CCOC(=O)c1sc(NC(=O)CSc2nc3c(cc2C#N)CCCCCC3)c(C#N)c1C	0	0	100	0	0	0	0	0
COc1cccc(OC)c1C(=O)OCC(=O)NC1CCCCCC1	-	0	-	-	-	-	-	-
Cc1cc(S(=O)(=O)Nc2ccc3cn[nH]c3c2)c(C)cc1Cl	0	0	25	0	16%	0	0	0
COc1ccc(N2C(=O)C3CCCN3C2c2cccc(OC)c2OC)cc1 (stereo not given)	0	0	25	0	0	0	0	0
CCOC(=O)c1cc(C)n(Cc2cccc(OC)c2OC)c1C	0	0	25	0	29%	0	0	0
NC(=O)c1ccccc1NC(=O)CCc1ccccc1	0	0	0	0	-	-	-	-
COCCCN1C(=O)C(=O)/C(=C(/O)c2ccc(S(=O)(=O)N3CCCCC3)cc2)C1c1ccc(O)cc1 (stereo not given)	0	0	0	0	-	-	-	-
CCOC(=O)c1ccc(NC(=O)CSc2ccc(-c3cccnc3)nn2)cc1	0	0	25	0	0	0	0	0
Cc1ccc(-c2nnc(Nc3ccc4c(c3)nc(C)n4C)c3ccccc23)cc1	0	0	0	0	-	-	-	-
CC(=O)N[C@@H](Cc1c[nH]c2ccccc12)C(=O)NC1CCCc2ccccc21 (stereo not given in full)	0	0	0	0	-	-	-	-
O=C(NCc1ccccc1C(F)(F)F)C1CC(O)CN1C(=O)Nc1ccccc1 (stereo not given)	0	0	0	0	0	0	0	0
COc1ccc(Cc2nc(C(=O)Nc3ccc(OC)cc3)cs2)cc1	0	0	25	0	0	0	0	0
O=c1ccc(S(=O)(=O)N2CCCC2)cn1Cc1ccc(Cl)cc1Cl	-	0	-	-	-	-	-	-
CC1=CC(C)(C)N(S(=O)(=O)c2ccc(C)cc2)c2cc(C)ccc21	0	0	25	0	0	0	0	0
O=C1/C(=C/c2ccco2)CCc2ccccc21	0	0	0	0	-	-	-	-
CCN(CC)S(=O)(=O)c1cccc(C(=O)Nc2nc3cc4c(cc3s2)OCCO4)c1	0	0	100	0	20%	0	0	0
COCC(=O)Nc1ccc(C)c(Cl)c1	0	0	100	0	0	0	0	0
Cc1ccc(NC(=S)NCCSc2ccc(Cl)cc2)cc1	0	0	0	0	-	-	-	-
CCOC(=O)c1sc(NC(=O)c2ccncc2)c(C#N)c1C	0	0	25	0	35%	0	0	0
Cc1cc(C)c2c(n1)nn1c(NCCCN3CCOCC3)cc(C)nc21	-	0	-	-	-	-	-	-
SMILES	CHT block	TMEM16A act	TMEM16A inh	CHT PAM	TMEM16A reconf	HEK293 Ca mobil	YFP-HEK293 quench	ClC-1 inh
O=C(NNC(=S)Nc1ccc(Cl)c(Cl)c1)c1cccc([N+](=O)[O-])c1	0	0	100	0	78%	0	0	0
CC(C)Cc1nc(N2CCN(C(=O)c3ccco3)CC2)c(C#N)c2c1CCCC2	0	0	25	0	0	0	0	0
CC(C)(C)c1ccc(OCCOCCn2cnc3ccccc3c2=O)cc1	0	0	25	0	20%	0	0	0
Cc1ccc(S(=O)(=O)Cc2ccc(C(=O)OCc3ccccc3)cc2)cc1	0	0	25	0	44%	0	0	0
CN(Cc1cn(C)nc1-c1ccc(Oc2ccccc2)cc1)Cc1cnc2ccccn12	0	0	25	0	24%	22%	0	0
COC(=O)COc1ccc(S(=O)(=O)Nc2ccc3c(c2)OCCO3)cc1Cl	0	0	25	0	46%	0	0	0
COc1cc(Cl)ccc1OCc1cc(C(=O)N(C)Cc2cccc3cnccc23)no1	0	0	100	0	25%	0	0	0
OC(c1ccc(F)cc1)C(CN1CCOCC1)c1ccccc1 (stereo not given)	0	0	0	0	-	-	-	-
O=C1C=CC(=Nc2ccc3c(c2)Cc2ccccc2-3)O1	-	0	-	-	-	-	-	-
Fc1ccc(-c2nnc(-c3ccc4ccccc4c3)o2)cc1	-	0	-	-	-	-	-	-
Cc1cccc(S(=O)(=O)Nc2nc3ccccc3nc2Nc2ccc3c(c2)OCO3)c1	0	0	25	0	20%	0	0	0
CCN(CC)CCNC(=O)CS(=O)Cc1nc(-c2ccc(C)cc2)oc1C (stereo not given)	0	0	0	0	0	0	0	0
CCOC(=O)c1ccc(N(CC2CO2)S(=O)(=O)c2ccc(C)cc2)cc1 (stereo not given)	-	0	-	-	-	-	-	-
O=C(NCCc1ccccc1)C(c1cccs1)N(C(=O)c1csnn1)C1CC1 (stereo not given)	0	0	25	0	0	0	0	0
Cc1nn(CC(=O)N2CCN(c3cccc(C(F)(F)F)c3)CC2)c(=O)c2cccn12	0	0	0	0	-	-	-	-
COc1ccc(/C=N/NC(=O)CN(C)C(=O)OCc2ccccc2)cc1OC	0	0	0	0	-	-	-	-
CC(NC(=O)c1ccc(C(=O)c2ccccc2)cc1)c1ccc(S(N)(=O)=O)cc1 (stereo not given)	-	0	-	-	-	-	-	-
O=[N+]([O-])c1cc(Cl)cc(/C=N\Nc2ccccn2)c1O	0	0	0	0	-	-	-	-
Cc1ccc(NC(=O)CSc2nc3ccccc3c(=O)n2CCCN2CCCCC2)cc1Cl	0	0	0	0	-	-	-	-
CCN(CC)c1ccc(NC(=O)CCCCCN2C(=O)c3ccccc3C2=O)cc1	0	0	25	0	0	0	0	0
Cc1nc2ccccc2c2c(N)cccc12	-	0	-	-	-	-	-	-
CC(CNC(=S)Nc1cc(F)cc(F)c1)CSc1ccc(Cl)cc1 (stereo not given)	0	0	25	0	44%	0	0	0
COc1ccc(-n2c(COc3cccc4ccccc34)nnc2SCC#N)cc1	0	-	0	0	-	-	-	-

Screening results as filed in PubChem.
